Data taken from the supplement of paper PMC10720658.
± gives the standard deviation of the averaged measurements.

System: AEK1 (Tb927.3.2440)
Assay: percent reduction in TR-FRET probe signal relative to DMSO control; higher = stronger displacement of ATP-site probe (binding)
Details: 1 µM; incubation time 1 h

| Compound | percent reduction in TR-FRET probe signal [%] |
| --- | --- |
| O=C(c1ccc(F)c(F)c1Nc1ccc(I)cc1F)N1CC(O)([C@@H]2CCCCN2)C1 [Cobimetinib (GDC-0973, RG7420)] | 2.36 ± 13 |
| Cc1ccc(NC(=O)c2ccc(CN3CCN(C)CC3)cc2)cc1Nc1nc(-c2cccnc2)cs1 [Masitinib (AB1010)] | -4.2 ± 7 |
| Cc1[nH]c(/C=C2\C(=O)Nc3ccc(S(=O)(=O)N(C)c4cccc(Cl)c4)cc32)c(C)c1C(=O)N1CCN(C)CC1 | 34.1 ± 16 |
| COc1ccc(Cl)cc1NC(=O)Nc1cc(C)nc2ccccc12 | -2.86 ± 7.3 |
| CO[C@H]1C[C@@H]2CC[C@@H](C)[C@@](O)(O2)C(=O)C(=O)N2CCCC[C@H]2C(=O)O[C@H]([C@H](C)C[C@@H]2CC[C@@H](OC(=O)C(C)(CO)CO)[C@H](OC)C2)CC(=O)[C@H](C)/C=C(\C)[C@@H](O)[C@@H](OC)C(=O)[C@H](C)C[C@H](C)/C=C/C=C/C=C/1C | 2.13 ± 12 |
| Oc1cccc(-c2nc(N3CCOCC3)c3oc4ncccc4c3n2)c1 | -5.8 ± 6.4 |
| Nc1nccc(Oc2ccc(NC(=O)c3c[nH]cc(-c4ccc(F)cc4)c3=O)cc2F)c1Cl | 24.6 ± 15 |
| CS(=O)(=O)c1ccc(-c2cnc(N)c(C(=O)Nc3ccccc3)n2)cc1 | 5.23 ± 4.7 |
| COc1cc2ncnc(Nc3ccc(F)c(Cl)c3)c2cc1OCCCN1CCOCC1 [Gefitinib (ZD1839)] | 5.46 ± 21 |
| Cl.O=S(=O)(c1cccc2cnccc12)N1CCCNCC1 [Fasudil (HA-1077) HCl] | 4.93 ± 2 |
| COc1cc2ncnc(Nc3ccc(Cl)cc3F)c2cc1OC | 4.47 ± 2.8 |
| O=C(NC1CCNCC1)c1n[nH]cc1NC(=O)c1c(Cl)cccc1Cl | -2.75 ± 9.5 |
| COc1ccc(S(=O)(=O)N(CCO)c2ccccc2CN(C)C/C=C/c2ccc(Cl)cc2)cc1.O=P(O)(O)O [KN-93 Phosphate] | -9.18 ± 9.6 |
| Cc1ccc(-c2nn(C(C)(C)C)c3ncnc(N)c23)cc1 | -1.9 ± 8.7 |
| C1=C/COCc2cc(ccc2OCCN2CCCC2)Nc2nccc(n2)-c2cccc(c2)COC/1 [Pacritinib (SB1518)] | -2.95 ± 9.1 |
| CCOc1cc2ncc(C#N)c(Nc3ccc(F)c(Cl)c3)c2cc1NC(=O)/C=C/CN(C)C [Pelitinib (EKB-569)] | 4.14 ± 4.7 |
| Cn1cc(-c2ccc3nnc(C(F)(F)c4ccc5ncccc5c4)n3n2)cn1 | -0.537 ± 18 |
| COc1ccc2cc(-c3[nH]c(-c4ccc(S(C)=O)cc4)nc3-c3ccncc3)ccc2c1 (stereo not drawn) [Tie2 kinase inhibitor] | 2.05 ± 9.9 |
| Cc1cc(Nc2cc(CN3CCOCC3)c3nc(C)c(Cc4ccc(Cl)cc4F)n3n2)n[nH]1 | 49 ± 10 |

| Compound | percent reduction in TR-FRET probe signal [%] |
| --- | --- |
| CCN(CC)CCCC(C)Nc1nc(C)cc(Nc2ccc3nc(C)cc(N)c3c2)n1.Cl.Cl.Cl (stereo not drawn) | -2.65 ± 9 |
| CC(C)(C)c1cc(/C=C(\C#N)C(N)=S)cc(C(C)(C)C)c1O [Tyrphostin AG 879] | 4.66 ± 0.43 |
| Cc1[nH]c2ccccc2c1C1=C(NCCc2ccc(F)cc2)C(=O)N(C)C1=O | 8.32 ± 10 |
| COc1ccc(-c2nc(N3CCOCC3)c3sc(CN(C)c4ncc(C(=O)NO)cn4)cc3n2)cn1 | -2.41 ± 5.7 |
| CNC(=O)c1c(F)cccc1Nc1nc(Nc2cc3c(cc2OC)CCN3C(=O)CN(C)C)nc2[nH]ccc12 | -0.577 ± 11 |
| CNS(=O)(=O)C[C@H]1CC[C@H](N(C)c2ncnc3[nH]ccc23)CC1.O=C(O)/C=C\C(=O)O [Oclacitinib] | 6.94 ± 17 |
| Cc1ccc(NC(=O)c2cccc(C(C)(C)C#N)c2)cc1Nc1ccc2ncn(C)c(=O)c2c1 | -9.01 ± 3.1 |
| COc1cc(Nc2ncc3c(n2)-c2ccc(Cl)cc2C(c2c(F)cccc2OC)=NC3)ccc1C(=O)O [Alisertib (MLN8237)] | 2.08 ± 9.1 |
| Cc1ccc(S(=O)(=O)/C=C/C#N)cc1 | -7.27 ± 4.2 |
| CCN1CCN(Cc2ccc(-c3cc4c(N[C@H](C)c5ccccc5)ncnc4[nH]3)cc2)CC1 | 12.6 ± 16 |
| CNC(=O)c1ccc(C)c(-n2c(C)cc(OCc3ccc(F)cc3F)c(Br)c2=O)c1 | -1.42 ± 7.4 |
| Cn1cnc2c(F)c(Nc3ccc(Br)cc3F)c(C(=O)NOCCO)cc21 | -1.44 ± 2.7 |
| CCOc1cc(N2CCC(O)CC2)ccc1Nc1ncc2c(n1)N(C)c1ccccc1C(=O)N2C | -8.09 ± 7.7 |
| Cn1cc(C2=C(c3ccc(Cl)cc3Cl)C(=O)NC2=O)c2ccccc21 | -6.53 ± 5.3 |
| Cl.Cl.OC(c1cc(-c2ccc(Cl)cc2)nc2ccccc12)C1CCCCN1 (stereo not drawn) [Vacquinol-1] | -5.59 ± 3.7 |
| CCn1c(-c2nonc2N)nc2c(C#CC(C)(C)O)ncc(OC[C@H]3CCCNC3)c21 | 8.8 ± 4.9 |
| CCc1ccc(/C=C2/SC(=S)NC2=O)cc1 | -1.24 ± 9.7 |
| CN(C)CCOc1ccc(-c2nc(-c3ccncc3)c(-c3ccc4c(c3)CC/C4=N\O)[nH]2)cc1 | 3.05 ± 12 |
| Nc1nc(N)c2nc(-c3cccc(O)c3)c(-c3cccc(O)c3)nc2n1 | 19.3 ± 26 |
